Reference: ChEMBL document CHEMBL3433997, “St. Jude Leishmania screening dataset” (2016)

Key:
Type in all cases: functional
[1] = target: Solute carrier family 2, facilitated glucose transporter member 1 (Homo sapiens) (UniProt P11166); experiment: ST_JUDE_LEISH: Cytotoxicity at 2uM final concentration against transgenic Leishmania Mexicana promastigotes LmGLUT1 that are glucose transport deficient and complemented with the human glucose transporter GLUT1. Activity is measured by DNA content using SYBR green in vitro
[2] = target: Hexose transporter 1 (Plasmodium falciparum) (UniProt O97467); experiment: ST_JUDE_LEISH: Cytotoxicity at 2uM final concentration against transgenic Leishmania Mexicana promastigotes LmPfHT that are glucose transport deficient and complemented with the Plasmodium falciparum hexose transporter. Activity is measured by DNA content using SYBR green in vitro
[3] = target: Glucose transporter (Leishmania mexicana) (UniProt O61059); experiment: ST_JUDE_LEISH: Cytotoxicity at 2uM final concentration against transgenic Leishmania Mexicana promastigotes LmGT2 that are glucose transport deficient and complemented with the L. Mexicana glucose transporter 2. Activity is measured by DNA content using SYBR green in vitro

Sequence of Solute carrier family 2, facilitated glucose transporter member 1 (Homo sapiens) (P11166 whole entry): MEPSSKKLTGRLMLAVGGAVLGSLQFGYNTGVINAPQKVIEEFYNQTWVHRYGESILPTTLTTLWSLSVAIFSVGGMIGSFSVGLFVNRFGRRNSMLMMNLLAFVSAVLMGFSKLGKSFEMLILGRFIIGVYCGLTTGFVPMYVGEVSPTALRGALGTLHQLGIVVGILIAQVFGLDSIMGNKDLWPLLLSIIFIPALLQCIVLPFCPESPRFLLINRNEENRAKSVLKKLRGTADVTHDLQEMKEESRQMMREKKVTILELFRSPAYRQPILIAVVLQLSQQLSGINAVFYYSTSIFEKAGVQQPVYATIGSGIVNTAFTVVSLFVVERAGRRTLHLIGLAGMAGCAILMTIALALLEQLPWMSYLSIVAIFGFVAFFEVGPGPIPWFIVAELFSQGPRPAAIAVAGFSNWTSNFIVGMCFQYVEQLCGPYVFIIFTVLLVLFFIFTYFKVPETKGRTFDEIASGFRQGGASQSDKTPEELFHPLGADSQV

Structure (SMILES)	inhibition [1] [%]	inhibition [2] [%]	inhibition [3] [%]
Cc1[nH]c(C)c(-c2ccc(-c3ccccc3)nc2)c(=O)c1Br	-0.2	0.36	0.2
O=C(/C=C/c1ccc(Cl)c(Cl)c1)N1CCC(CCN2CCC(c3nc4cc(O)ccc4[nH]3)CC2)CC1	1.92	0.59	-0.62
Cc1cccc2nc(-c3ccc(-c4cccc(C(=O)NCCc5cn(C)cn5)c4)s3)[nH]c12	1.8	1.96	1
COc1cc(C)nc2ccc(NC(=O)Nc3cccc4ccccc34)cc12	3.38	5.33	3.45
Cc1n[nH]c2ccc(-c3cc(OC[C@@H](N)Cc4ccccc4)cnc3-c3cc4ccccc4s3)cc12	8.58	3.69	2.02
CCCNC[C@@H](O)[C@H](Cc1ccccc1)NC(=O)c1cc(NCC)cc(N2CCCC2=O)c1	1.25	2.29	0.72
CCn1ccc2c(N3CCCC3=O)cc(C(=O)N[C@@H](Cc3ccccc3)[C@H](O)CNC(C)(C)CCCC(C)C)cc21	0	0.39	0.34
Cc1ccc2[nH]c(NC#N)nc2c1	0.53	0.67	0.78
CC(C)c1sc(N2CCN(C)CC2)nc1C(=O)NCCc1ccc(Cl)c(Cl)c1	2.62	2.93	2.34
COc1cccc(CN2CCCC(COC(c3ccc(F)cc3)c3ccc(F)cc3)C2)c1O (stereo unspecified)	0.95	1.89	-0.91
OC(CNCc1ccccc1OCc1ccccc1)c1cccc(Br)c1 (stereo unspecified)	4.31	4.13	2.24
Cc1cc(=O)[nH]c(-n2nc(C)cc2NC(=O)C2(c3ccc(Cl)cc3)CCCC2)n1	61.6	66.3	53.5
O=C(C=Cc1ccc(Cl)c(Cl)c1)NCCCCCN1CCCC(CCCNC(=O)c2ccc3c(c2)OCO3)C1 (stereo unspecified)	2.29	0.94	-0.94
CCCCCCn1c2c(c(=N)c3c1CCC3)CCCC2	78.2	77.5	66.2
OC1CCCN(Cc2cccc(-c3ccc(-c4nc5cc(C(F)(F)F)ccc5[nH]4)cc3)c2)C1 (stereo unspecified)	2.67	2.8	3.54
COc1ccc2nccc([C@@H](O)CN3CCC(CO)(NCc4cc5ccccc5o4)CC3)c2c1	7.99	13.3	1.76

Structure (SMILES)	inhibition [1] [%]	inhibition [2] [%]	inhibition [3] [%]
Cc1noc(C)c1-c1cccc(CNCc2ccc(-c3ccc(-c4nc5cc(F)ccc5[nH]4)s3)cc2)c1	11.2	10.3	10.2
O=C(Nc1cccc(CN2CCCN(Cc3cccc(F)c3)CC2)c1)c1ccc(Cl)c(Cl)c1	4.11	2.83	6.5
CC(Cc1ccc(OCCN2CCN(c3cccc(Cl)c3)CC2)cc1)NCC(O)c1cccc(Cl)c1 (stereo unspecified)	0.3	0	1.82
CCc1ccc(CN2CCC(CNC(=O)c3cc(-c4cccc(F)c4)cs3)C2)cc1 (stereo unspecified)	-0.39	1.94	1.42
CC1(C)Cc2c(oc3ncn(CCn4cnc5oc6c(c5c4=N)CC(C)(C)SC6)c(=N)c23)CS1	-0.76	0.58	-0.4
CC1CCc2sc(-c3nnc(SC(C)C(=O)N4CCCC4)o3)cc2C1 (stereo unspecified)	2.14	1.29	-4.77
O=C(c1cc(-c2ccccc2)n[nH]1)N1CCN(S(=O)(=O)c2ccc(Cl)s2)CC1	4.06	1.3	2.66
O=C(Nc1ccc(Cl)cc1)c1ccc(CN2CCCN(Cc3ccsc3)CC2)cc1	2.78	1.42	7.21
FC(F)(F)COc1ccc(CNCCCCCCNCc2ccc(OCC(F)(F)F)c3ccccc23)c2ccccc12	113	107	108
COc1ccc(N2CCN(CCCCNC(=O)c3ccc(NC(=O)c4ccc(Cl)c(Cl)c4)cc3)CC2)c(OC)c1	2.23	1.72	1.65
CN(CCc1ccccn1)Cc1ccc(-c2ccc(-c3nc4ccccc4[nH]3)s2)cc1	-0.34	-1.13	-2.7
NC(=O)C1Cc2ccccc2CN1CC(=O)Nc1ccccc1Sc1ccccc1 (stereo unspecified)	2.73	2.07	2.18
O=C(NCCN1CCCC1)N1CCCN(c2ncnc3cc(-c4ccc(Cl)cc4)sc23)CC1	0.21	1.33	0.08
CN(C)CCC1CCN(CCS(=O)(=O)c2cccc(Nc3ccc(-c4cccc(F)c4)cn3)c2)CC1	-0.27	3.28	3.78
Cc1cc(CN2CCCC(OC(c3ccc(F)cc3)c3ccc(F)cc3)C2)ccc1O (stereo unspecified)	9.25	4.88	0.78
O=C(Nc1ccc(Oc2ccccc2)cc1)N(Cc1ccc(-c2ccc(CN3CCNCC3)cc2)cc1)C1CCN(Cc2ccccc2)CC1	-1.93	-1.14	-0.33
